# Assay results as given in the supplement of paper PMC8728848.
# Shown is part of a subset that was picked to be rich in the strongest signals.
# Experiments:
# Experiment in all cases: glycan array binding signal (z-score within array); higher = stronger binding
# Settings in all cases: glycan notation: IUPAC condensed, linker removed
# [1] = target: Fuc(a1-2)Gal(b1-3)GalNAc(b1-3)Gal(a1-4)Gal(b1-4)Glc
# In short: (§1)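 From the Consortium for Functional Glycomics database, 3228 arrays were curated, keeping only those whose protein sequence was available. Binding is given as a within-array Z-score averaged across arrays sharing a protein sequence and across linkers. Negative Z-scores can be read as non-binding.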
# [2] = target: Fuc(a1-2)Gal(b1-3)GalNAc(b1-4)[Neu5Ac(a2-3)]Gal(b1-4)Glc
# In short: as §1
# Fuc(a1-2)Gal(b1-3)GlcNAc = target: Fuc(a1-2)Gal(b1-3)GlcNAc
# In short: as §1
# [3] = target: Fuc(a1-2)Gal(b1-3)[Fuc(a1-4)]GlcNAc(b1-3)[Fuc(a1-3)[Gal(b1-4)]GlcNAc(b1-6)]Gal(b1-4)Glc
# In short: as §1
# [4] = target: Fuc(a1-2)Gal(b1-4)GlcNAc(b1-3)GalNAc
# In short: as §1
# [5] = target: Fuc(a1-2)Gal(b1-4)[Fuc(a1-3)]GlcNAc(b1-3)GalNAc
# In short: as §1
# [6] = target: Fuc(a1-2)[Gal(a1-3)]Gal(b1-3)GlcNAc(b1-2)Man(a1-3)[Fuc(a1-2)[Gal(a1-3)]Gal(b1-3)GlcNAc(b1-2)Man(a1-6)]Man(b1-4)GlcNAc(b1-4)[Fuc(a1-6)]GlcNAc
# In short: as §1
# [7] = target: Fuc(a1-2)[Gal(a1-3)]Gal(b1-4)Glc
# In short: as §1
# [8] = target: Fuc(a1-2)[GalNAc(a1-3)]Gal(b1-4)GlcNAc(b1-2)Man(a1-3)[Fuc(a1-2)[GalNAc(a1-3)]Gal(b1-4)GlcNAc(b1-2)Man(a1-6)]Man(b1-4)GlcNAc(b1-4)[Fuc(a1-6)]GlcNAc
# In short: as §1
# [9] = target: Fuc(a1-3)[Gal(b1-4)]GlcNAc(b1-2)Man(a1-3)[Fuc(a1-3)[Gal(b1-4)]GlcNAc(b1-2)Man(a1-6)]Man(b1-4)GlcNAc(b1-4)[Fuc(a1-6)]GlcNAc
# In short: as §1
# Gal(a1-2)Gal = target: Gal(a1-2)Gal
# In short: as §1
# [10] = target: Gal(a1-3)Gal(b1-4)GlcNAc(b1-3)GalNAc
# In short: as §1
# [11] = target: Gal(a1-3)Gal(b1-4)[Fuc(a1-3)]GlcNAc
# In short: as §1
# [12] = target: Gal(a1-4)Gal(b1-4)GlcNAc(b1-2)Man(a1-3)[Gal(a1-4)Gal(b1-4)GlcNAc(b1-2)Man(a1-6)]Man(b1-4)GlcNAc(b1-4)GlcNAc
# In short: as §1
# [13] = target: Gal(b1-3)GalNAc(b1-4)[Neu5Ac(a2-3)]Gal(b1-4)Glc
# In short: as §1
# [14] = target: Gal(b1-3)GlcNAc(b1-2)Man(a1-3)[Gal(b1-3)GlcNAc(b1-2)Man(a1-6)]Man(b1-4)GlcNAc(b1-4)GlcNAc
# In short: as §1
# [15] = target: Gal(b1-3)GlcNAc(b1-3)Gal(b1-3)GlcNAc
# In short: as §1
# [16] = target: Gal(b1-3)GlcNAc(b1-3)Gal(b1-4)[Fuc(a1-3)]GlcNAc(b1-6)[Gal(b1-3)GlcNAc(b1-3)]Gal(b1-4)Glc
# In short: as §1
# Gal(b1-4)GlcNAc(b1-2)Man = target: Gal(b1-4)GlcNAc(b1-2)Man
# In short: as §1
# [17] = target: Gal(b1-4)GlcNAc(b1-2)[Gal(b1-4)GlcNAc(b1-4)]Man(a1-3)[Gal(b1-4)GlcNAc(b1-2)[Gal(b1-4)GlcNAc(b1-6)]Man(a1-6)]Man(b1-4)GlcNAc(b1-4)GlcNAc
# In short: as §1
# [18] = target: Gal(b1-4)GlcNAc(b1-3)Gal(b1-3)GlcNAc
# In short: as §1
# [19] = target: Gal(b1-4)GlcNAc(b1-3)Gal(b1-4)[Fuc(a1-3)GlcNAc(b1-6)]Gal(b1-4)Glc
# In short: as §1
# Gal6S(b1-4)Glc = target: Gal6S(b1-4)Glc
# In short: as §1
# GalNAc(b1-6)GalNAc = target: GalNAc(b1-6)GalNAc
# In short: as §1
# GlcA(b1-3)Gal = target: GlcA(b1-3)Gal
# In short: as §1
# [20] = target: GlcNAc(a1-4)Gal(b1-3)GlcNAc
# In short: as §1
# [21] = target: GlcNAc(a1-4)Gal(b1-4)GlcNAc(b1-3)Gal(b1-4)Glc
# In short: as §1
# [22] = target: GlcNAc(a1-4)Gal(b1-4)GlcNAc(b1-3)Gal(b1-4)GlcNAc
# In short: as §1
# [23] = target: GlcNAc(a1-6)Gal(b1-4)GlcNAc
# In short: as §1
# [24] = target: GlcNAc(b1-2)Man(a1-3)[GlcNAc(b1-2)Man(a1-6)]Man(b1-4)GlcNAc(b1-4)[Fuc(a1-6)]GlcNAc
# In short: as §1
# [25] = target: GlcNAc(b1-4)GlcNAc(b1-4)GlcNAc
# In short: as §1
# Kdn(a2-3)Gal(b1-4)GlcNAc = target: Kdn(a2-3)Gal(b1-4)GlcNAc
# In short: as §1
# [26] = target: Man(a1-2)Man(a1-6)[Man(a1-3)]Man(a1-6)[Man(a1-2)Man(a1-2)Man(a1-3)]Man
# In short: as §1
# [27] = target: Man(a1-3)[Man(a1-6)]Man(a1-6)[Man(a1-3)]Man(b1-4)GlcNAc(b1-4)GlcNAc
# In short: as §1
# Man(a1-6)Man = target: Man(a1-6)Man
# In short: as §1
# Man(b1-4)GlcNAc = target: Man(b1-4)GlcNAc
# In short: as §1
# [28] = target: Neu5Ac(a2-3)Gal(b1-3)GalNAc(b1-4)[Neu5Ac(a2-3)]Gal(b1-4)Glc
# In short: as §1
# [29] = target: Neu5Ac(a2-3)Gal(b1-4)GlcNAc(b1-2)Man(a1-3)[Neu5Ac(a2-6)Gal(b1-4)GlcNAc(b1-2)Man(a1-6)]Man(b1-4)GlcNAc(b1-4)GlcNAc
# In short: as §1
# [30] = target: Neu5Ac(a2-3)Gal(b1-4)GlcNAc(b1-3)Gal(b1-3)GlcNAc
# In short: as §1
# [31] = target: Neu5Ac(a2-3)Gal(b1-4)[Fuc(a1-3)]GlcNAc(b1-3)Gal(b1-4)[Fuc(a1-3)]GlcNAc(b1-3)Gal(b1-4)[Fuc(a1-3)]GlcNAc
# In short: as §1
# [32] = target: Neu5Ac(a2-6)Gal(b1-4)GlcNAc(b1-3)Gal(b1-4)GlcNAc(b1-3)Gal(b1-4)GlcNAc
# In short: as §1
binder,measurement,setting,value
"CD72 ectodomain (Homo sapiens), P21854 (protein) RYLQVSQQLQQTNRVLEVTNSSLRQQLRLKITQLGQSAEDLQGSRRELAQSQEALQVEQRAHQAAEGQLQACQADRQKTKETLQSEEQQRRALEQKLSNMENRLKPFFTCGSADTCCPSGWIMHQKSCFYISLTSKNWQESQKQCETLSSKLATFSEIYPQSHSYYFLNSLLPNGGSGNSYWTGLSSNKDWKLTDDTQRTRTYAQSSKCNKVHKTWSWWTLESESCRSSLPYICEMTAFRFPD",glycan array binding signal (z-score),[1],-0.867
same,glycan array binding signal (z-score),[2],0.01
same,glycan array binding signal (z-score),Fuc(a1-2)Gal(b1-3)GlcNAc,1.12
same,glycan array binding signal (z-score),[3],-0.186
same,glycan array binding signal (z-score),[4],1.08
same,glycan array binding signal (z-score),[5],5.72
same,glycan array binding signal (z-score),[6],2.7
same,glycan array binding signal (z-score),[7],0.3
same,glycan array binding signal (z-score),[8],0.886
same,glycan array binding signal (z-score),[9],0.575
same,glycan array binding signal (z-score),Gal(a1-2)Gal,0.56
same,glycan array binding signal (z-score),[10],-1.69
same,glycan array binding signal (z-score),[11],1.45
same,glycan array binding signal (z-score),[12],0.8
same,glycan array binding signal (z-score),[13],1.16
same,glycan array binding signal (z-score),[14],1.6
same,glycan array binding signal (z-score),[15],-0.958
same,glycan array binding signal (z-score),[16],2.26
same,glycan array binding signal (z-score),Gal(b1-4)GlcNAc(b1-2)Man,0.51
same,glycan array binding signal (z-score),[17],-0.561
same,glycan array binding signal (z-score),[18],-0.795
same,glycan array binding signal (z-score),[19],-0.359
same,glycan array binding signal (z-score),Gal6S(b1-4)Glc,-0.925
same,glycan array binding signal (z-score),GalNAc(b1-6)GalNAc,-0.435
same,glycan array binding signal (z-score),GlcA(b1-3)Gal,2.21
same,glycan array binding signal (z-score),[20],-1.11
same,glycan array binding signal (z-score),[21],0.006
same,glycan array binding signal (z-score),[22],4.25
same,glycan array binding signal (z-score),[23],4.24
same,glycan array binding signal (z-score),[24],2.59
same,glycan array binding signal (z-score),[25],0.82
same,glycan array binding signal (z-score),Kdn(a2-3)Gal(b1-4)GlcNAc,0.726
same,glycan array binding signal (z-score),[26],-0.32
same,glycan array binding signal (z-score),[27],0.977
same,glycan array binding signal (z-score),Man(a1-6)Man,-0.096
same,glycan array binding signal (z-score),Man(b1-4)GlcNAc,2.32
same,glycan array binding signal (z-score),[28],-0.087
same,glycan array binding signal (z-score),[29],0.127
same,glycan array binding signal (z-score),[30],1.03
same,glycan array binding signal (z-score),[31],1.73
same,glycan array binding signal (z-score),[32],0.371
